Screens deposited in PubChem BioAssay by National Center for Advancing Translational Sciences (NCATS).
A selection: hits, their analogues and other compounds. The true share with any hit is near 10%.
G9a inh = qHTS Assay for Inhibitors of Histone Lysine Methyltransferase G9a | Histone-lysine N-methyltransferase EHMT2 (Homo sapiens), Q96KQ7 | actives 8.8% (n = 350,000) | Potency, µM (top dose mostly 102 µM), for inactives: at the highest dose activity, negative = inhibition, actives largely listed as inhibitors | G9a H3K9 monomethylation, AlphaScreen, 2 h; further: potency means the concentration at half of the fitted maximal effect; on the % scale 0 is the no-effect control and ±100 the full control effect; nearly all actives have a fitted effect of over 75% in size
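AlphaScreen read-out: biotin-H3K9 peptide (500 nM) methylation by 20 nM enzyme with 20 uM SAM, 2 h at room temperature after 15 min compound preincubation; anti-monomethyl H3K9 antibody plus donor/acceptor beads, 10 min dark.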
Six1-Eya2 inh = qHTS Assay for Inhibitors of the Six1/Eya2 Interaction; Homeobox protein SIX1 (Homo sapiens) + Protein phosphatase EYA2 (Homo sapiens), …; AlphaScreen GST-Six1/His-Eya2 binding, biochemical; hits give low values; activity change, % (test concentration not listed); actives 0.56% (n = 360,000); in the data active means activity change below about -65%; inconclusive means mostly about -30% to -63%; further: on the % scale 0 is the no-effect control and ±100 the full control effect
Target sequence (O00167 whole entry, looked up): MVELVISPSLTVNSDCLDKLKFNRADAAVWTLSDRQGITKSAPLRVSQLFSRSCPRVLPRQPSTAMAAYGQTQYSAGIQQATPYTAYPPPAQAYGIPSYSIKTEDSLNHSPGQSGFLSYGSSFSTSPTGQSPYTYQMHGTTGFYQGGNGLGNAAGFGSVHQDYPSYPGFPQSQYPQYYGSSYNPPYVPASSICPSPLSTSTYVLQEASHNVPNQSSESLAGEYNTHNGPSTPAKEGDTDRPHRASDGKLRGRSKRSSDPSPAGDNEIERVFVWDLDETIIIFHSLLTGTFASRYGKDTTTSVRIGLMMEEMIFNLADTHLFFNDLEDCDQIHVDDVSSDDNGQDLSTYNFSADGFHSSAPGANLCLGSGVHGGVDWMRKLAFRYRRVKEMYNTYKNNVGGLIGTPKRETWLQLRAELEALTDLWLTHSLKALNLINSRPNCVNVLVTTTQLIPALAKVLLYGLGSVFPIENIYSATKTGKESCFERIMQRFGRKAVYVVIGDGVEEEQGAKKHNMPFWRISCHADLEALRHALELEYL
Target sequence (Q15475 whole entry, looked up): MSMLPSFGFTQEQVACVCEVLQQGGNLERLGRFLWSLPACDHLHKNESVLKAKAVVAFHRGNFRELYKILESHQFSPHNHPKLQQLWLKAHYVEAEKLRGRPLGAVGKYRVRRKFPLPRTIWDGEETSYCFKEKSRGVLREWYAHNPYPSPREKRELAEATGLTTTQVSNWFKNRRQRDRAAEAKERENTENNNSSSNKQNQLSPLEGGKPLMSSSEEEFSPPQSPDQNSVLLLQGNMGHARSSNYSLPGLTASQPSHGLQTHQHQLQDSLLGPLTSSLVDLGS
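Six1/Eya2 binding was read as AlphaScreen signal after compounds were pinned into GST-Six1 plus His-tagged Eya2 (5X stock 250/500 nM) in pH 8.0 Tris/NaCl/TCEP buffer, beads added, then incubated 1 h, 37 C, dark.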
CtBP-E1A inh = qHTS Assay for Inhibitors of the CtBP/E1A Interaction. CtBP / adenovirus E1A interaction (AlphaScreen). AlphaScreen GST-E1A/His-CtBP binding, 1536-well; hits give low values. activity change, % (test concentration not listed). actives 0.49% (n = 340,000); in the data active means activity change below about -65%; inconclusive means mostly about -30% to -63%; further: on the % scale 0 is the no-effect control and ±100 the full control effect
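Homogeneous bead-based format: GST-tagged E1A captured on glutathione donor beads, His-tagged CtBP on nickel acceptor beads; compounds precede bead addition by 2 h at 37 °C.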
HP1b binding inh = HTS for Inhibitors of HP1-beta Chromodomain Interactions with Methylated Histone Tails; AlphaScreen HP1-beta / biotin-H3K9me3 peptide binding; Potency, µM (top dose mostly 114 µM), for the others: top-dose activity change, negative = inhibition, most hits filed as inhibitors; actives 0.56% (n = 390,000); AID 540317, 2011; further: potency means the concentration at half of the fitted maximal effect; nearly all actives have a fitted effect of over 70% in size
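Compound inhibition of the preformed complex between 50 nM HP1-beta and 50 nM biotinylated H3K9me3 peptide was read by AlphaScreen. Buffer was PBS pH 7.4 with 0.01% Tween-20. Incubations ran 30 min at room temperature, with 10 ug/mL donor/acceptor beads.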
BAZ2B block = qHTS Assay for Inhibitors of BAZ2B; AID 504333, 2011; actives 4.4% (n = 360,000); AlphaScreen BAZ2B-H3K14Ac peptide displacement; Potency, µM (top dose mostly 114 µM), for the others: at the highest dose activity change, negative = inhibition, actives largely listed as inhibitors; Bromodomain adjacent to zinc finger domain protein 2B (Homo sapiens), Q9UIF8; further: potency means the concentration at half of the fitted maximal effect; on the % scale 0 is the no-effect control and ±100 the full control effect; nearly all actives have a fitted effect of over 60% in size
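In this displacement format the biotinylated H3(5-23) peptide acetylated at Lys14 serves as ligand at 50 nM, with BAZ2B at 50 nM in PBS pH 7.4 containing 0.01% Tween-20. Donor and acceptor beads are 10 ug/mL final.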
JMJD2A Tudor = qHTS Assay for Inhibitors of JMJD2A-Tudor Domain. AlphaScreen JMJD2A-Tudor / H3K4me3 peptide binding. Lysine-specific demethylase 4A (Homo sapiens), O75164. actives 4.4% (n = 390,000). AID 504339, 2011. Potency, µM (series often up to 114 µM), inactives show top-dose activity change, negative = inhibition, usual class: inhibitors; further: potency means the concentration at half of the fitted maximal effect; on the % scale 0 is the no-effect control and ±100 the full control effect; nearly all actives have a fitted effect of over 50% in size
* marks the source's active call; other numbers are inactive results; ? = inconclusive; . = no result given; [ ] = remark or other dose. Unless noted, the call rests on the fitted dose curve; in most records, active means well fitted inhibition curve with a large enough effect; inconclusive means small, poorly fitted or top-dose-only effect; inactive means no such curve, though single readings can be large or run the other way.

SMILES	G9a inh	Six1-Eya2 inh	CtBP-E1A inh	HP1b binding inh	BAZ2B block	JMJD2A Tudor
O=C(COC(=O)Cc1c(Cl)cccc1Cl)Nc1ccc2[nH]c(=O)[nH]c2c1	50µM*	-23	-3	16%	-1%	-14%
COc1ccc(-c2cn3nc(SCC(=O)Nc4ccccc4F)ccc3n2)cc1	11%[59 µM]	.	.	27%[57 µM]	-6%	2%
CCc1cc2c(cc3c(=O)n(CC(=O)NC4CCC(C)CC4)nc(CC)n32)s1 (centres undefined)	17%[59 µM]	.	.	40%	27%	-3%
CCOc1ccccc1/C=N/n1c(C)nc2ccccc2c1=O	-11%[2.33 µM]	5	1	17%	2%	-8%
COc1cc(OC)c(C(=O)Nc2ncn[nH]2)cc1OC	.	?	?	32%	.	50µM*
Cc1ccc(OCC(=O)N/N=C\c2ccc(-c3cccc(C(=O)O)c3)o2)c(C)c1	35µM*	?	-4	-2%	?	-36%
S=c1[nH]ncn1/N=C/c1ccc(Br)cc1	1.3µM*	5	-2	-5%	-29%	7.9µM*
Cc1nccn1CC(O)COc1ccccc1 (centres undefined)	6%[59 µM]	-1	5	17%	4%	-4%
CCCCc1cc(=O)oc2c3c(cc(OCC(=O)N4CCC[C@H]4C(=O)O)c12)OC(C)(C)CC3	12%	0	3	8%	-23%	-25%
O=C(O)c1cn[nH]c1-n1cnnn1	50µM*	?	?	15%	-1%	?
CCOc1cc(/C=N/Nc2cccc(C(=O)O)c2)ccc1OCC(=O)N1CCCCC1	32µM*	4	4	-11%	?	-20%
Cc1ccc(CCNC(=O)Cn2ncc3c(=O)oc4ccccc4c32)cc1	-31%[59 µM]	.	.	17%	-35%	-13%
CCc1ccccc1NC(=O)Cn1c(=O)n(-c2ccc(C)cc2)c(=O)c2cc(OC)c(OC)cc21	2%[59 µM]	.	.	44%	-2%	-8%
Cc1ccc(/C=C(\NC(=O)c2ccccc2)C(=O)NCC2CCCO2)o1 (centres undefined)	56µM*	8	.	33%	-12%	-7%
CCOc1ccccc1N1C(=O)c2ccccc2N/C1=C\N1CCN(C(=O)c2ccco2)CC1	.	.	.	69%	.	-13%
CCOC(=O)c1c(-c2cccs2)csc1N	50µM*	-4	-8	?	-38%	-35%
Cc1ccc(OCC(=O)Nc2nc(-c3ccccn3)cs2)c(C)c1	40µM*	?	?	-9%	3%	-27%
O=C(O)c1sc2cc(C(F)(F)F)cnc2c1-c1ccccc1	13%[0.0925 µM]	-5	-2	64%	-7%	-30%
COc1cc(NC(=S)N2CCCC(CO)C2)c(OC)cc1Cl (centres undefined)	45µM*	-3	1	4%	-5%	-6%
Cc1cc(C)nc(-n2nc(C)c3c2N(Cc2ccccc2F)C(=O)CC3c2ccc(Cl)cc2)n1 (centres undefined)	-11%[59 µM]	.	.	65%	?	-27%
CCOc1ccc(-n2c(-c3ccc(OC)cc3)c[n+]3c2CCCCC3)cc1	14%[59 µM]	-10	1	20%	0%	-1%
Cc1cc(C)n2nc(CNC(=O)c3cccc(Cl)c3)nc2n1	-31%[59 µM]	.	.	2%	-2%	-9%
O=Cc1ccc2noc(-c3ccc(Cl)cc3)c2c1	22µM*	2	-3	23%	-5%	-6%
Cc1cc(C)n2c(Nc3ccccc3)c(-c3ccccc3)nc2n1	-4%[59 µM]	.	.	28%	-24%	-14%
